RORgamma inh = inhibitors of mouse ROR gamma transcriptional activity. Drosophila S2 Gal4-RORgamma UAS-luciferase reporter, 20 h. Potency, µM (series often up to 53.6 µM), actives largely listed as inhibitors. actives 5.4% (n = 310,000). AID 2551; note: nearly all actives have a fitted effect of over 60% in size
Target sequence (P51450 whole entry, looked up, the tested form may be a part): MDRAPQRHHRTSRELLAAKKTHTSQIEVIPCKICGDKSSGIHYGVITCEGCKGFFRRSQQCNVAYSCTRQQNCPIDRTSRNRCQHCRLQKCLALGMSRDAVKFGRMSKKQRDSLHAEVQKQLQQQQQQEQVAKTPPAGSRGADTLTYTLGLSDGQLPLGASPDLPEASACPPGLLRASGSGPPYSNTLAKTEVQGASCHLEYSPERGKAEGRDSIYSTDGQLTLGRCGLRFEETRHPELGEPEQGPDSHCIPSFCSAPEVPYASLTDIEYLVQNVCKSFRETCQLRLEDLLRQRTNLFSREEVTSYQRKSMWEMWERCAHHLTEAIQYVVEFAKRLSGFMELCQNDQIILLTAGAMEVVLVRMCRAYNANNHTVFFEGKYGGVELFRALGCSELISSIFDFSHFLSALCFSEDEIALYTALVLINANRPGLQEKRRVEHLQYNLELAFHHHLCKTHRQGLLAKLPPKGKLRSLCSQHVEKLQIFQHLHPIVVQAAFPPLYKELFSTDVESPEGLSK
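Luciferase reporter read in Schneider cells carrying Gal4-RORγ (mouse) and UAS-Photinus luciferase; cells given compound 1 h before 700 uM copper sulfate induction, then incubated 20 h at ambient temperature.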
MCF10A rereplic = induces DNA re-replication in MCF 10a normal breast cells; MCF 10A DNA re-replication, Hoechst nuclear intensity, 48 h; Potency, µM (series often up to 46.1 µM), most hits filed as activators; actives 2.9% (n = 350,000); note: nearly all actives have a fitted effect of over 50% in size
SW480 rerep = DNA re-replication induction in SW480 cells. SW480 DNA re-replication, Hoechst DNA content imaging, 48 h. Potency, µM (highest dose often 46.1 µM), actives largely listed as activators. actives 1.8% (n = 340,000). AID 624297; note: nearly all actives have a fitted effect of over 55% in size
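SW480 cells exposed to compounds for 48 hr at 37 C, 5% CO2, then Hoechst-stained 40 min. Nuclear DNA content imaged by fluorescence scanning (405 nm excitation, 500-530 nm emission); re-replication scored as increased high-intensity nuclei.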
Giardia kill = Giardia lamblia killing. activity change, % at 7.66 µM, hits read low. actives 0.15% (n = 340,000). Giardia lamblia trophozoite viability; in the data active = activity change below about -80%; inconclusive = between about -30% and that limit;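 note: parasites exposed to compound for two days anaerobically before the ATP read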
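Compounds were tested on trophozoites seeded at 100 cells/well and held 48 hrs at 37 deg C anaerobically. An ATP-based luminescent kit measured the remaining live cells.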
Chronic BCR inh = blocks chronic active B-cell receptor signaling; ABC-DLBCL IkBa-CBG/CBR reporter, luminescence ratio, 4 h; actives 0.05% (n = 340,000); Potency, µM (series often up to 46.1 µM), most hits filed as inhibitors; active = well fitted inhibition curve with a large enough effect in the signal ratio, with a control signal flat, not every such curve was filed as active; inconclusive = small, poorly fitted or top-dose-only effect, or effect the other way, or a change in a side signal; the % refers to the signal ratio
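Cell line TMD8 (human ABC DLBCL), stably expressing tet-inducible CBG68-IkBa fusion and CBR; IMDM/0.5% FBS; cpd up to 46 uM; dox induction, 4 h, 37C/5% CO2; dual luminescence; green/red ratio; MG132 control.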
Gal4-VP16 FLuc = inhibits Gal4-VP16 luciferase reporter, ROR gamma counter-screen; Drosophila S2 Gal4-VP16 UAS-luciferase, luminescence, 20 h; Potency, µM (doses to about 53.6 µM), actives largely listed as inhibitors; actives 3.5% (n = 310,000);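 note: Gal4-VP16 expression switched on by copper sulfate through the metallothionein promoter; nearly all actives have a fitted effect of over 50% in size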
Each line names hits and unclear results; the compound was inactive in the other large screens. Sampled rows, rich in hits. Any-hit rate of the full collection: about 8.3%. Unless noted, calls come from the whole dose curve; as a rule, active = well fitted curve in the direction sought with a large enough effect; inconclusive = small, poorly fitted or top-dose-only effect, or another doubt; inactive = no such curve, though single readings can be large; an effect the other way counts as inactive or inconclusive.

O=C(CC1C(=O)NCCN1Cc1ccc(Cl)c(F)c1)NC1CCC1 (stereo not drawn)	none
O=C(N/N=C/c1c(O)ccc2ccccc12)Nc1ccccc1	none (no result: RORgamma inh, Chronic BCR inh, Gal4-VP16 FLuc)
Cc1noc(C)c1COc1ccccc1C(=O)NC(C)CCc1ccccc1 (stereo not drawn)	SW480 rerep 4.1µM (no result: RORgamma inh, Chronic BCR inh, Gal4-VP16 FLuc)
O=C(NCC(=O)N1CCN(c2ccccc2F)CC1)c1ccco1	none
O=C(CC(=O)c1ccccc1O)c1cccc(F)c1	RORgamma inh 7.08µM, MCF10A rereplic inconclusive, Gal4-VP16 FLuc inconclusive
S=C1NC[C@H](c2ccccc2)N1CCCCC1CCCCC1	RORgamma inh 0.45µM, MCF10A rereplic inconclusive, Gal4-VP16 FLuc 3.2µM
CO[C@H]1COC(=O)[C@H](C)COC(=O)[C@@H](OCc2ccccc2)/C=C\[C@@H]1C	none (no result: MCF10A rereplic, SW480 rerep, Giardia kill, Chronic BCR inh)
Cc1cccc(N(C)C(=O)c2cc3cc4ccc(C)cc4nc3o2)c1	MCF10A rereplic 10µM, SW480 rerep inconclusive, Chronic BCR inh inconclusive
O=C1C2C3C=CC(CC3)C2C(=O)N1c1cccc(C(F)(F)F)c1 (stereo not drawn)	none
CCOC(=O)CN1C(=O)N[C@H](c2ccc(Br)cc2)C(C(C)=O)=C1C	MCF10A rereplic 6.5µM, SW480 rerep inconclusive
Cc1cc(NC(=O)CSc2nc(N)c(NC(=O)c3ccccc3F)c(=O)[nH]2)no1	none
CCOC(=O)c1[nH]c(C)c(C(=O)OCC(=O)NC(C)c2ccc(F)cc2)c1C (stereo not drawn)	MCF10A rereplic inconclusive, SW480 rerep 9.2µM (no result: RORgamma inh, Gal4-VP16 FLuc)
O=C(COC(=O)c1nc(Cl)c(Cl)c(Cl)c1Cl)NCc1ccccc1	MCF10A rereplic inconclusive, SW480 rerep 16.4µM, Chronic BCR inh inconclusive (no result: RORgamma inh, Gal4-VP16 FLuc)
CCN(CC)CCCNC(=O)c1ccc(OCC(=O)Nc2ccccc2C(F)(F)F)c(OC)c1	MCF10A rereplic 18.4µM, SW480 rerep inconclusive
Clc1ccc(CSc2ncccn2)cc1	Chronic BCR inh inconclusive
Cc1cccc[n+]1CC(=O)Nc1cccc([N+](=O)[O-])c1	none
CN1CCc2c(n(CC(O)CNCc3ccccc3)c3ccccc23)C1=O (stereo not drawn)	none
CCN1CCN(/C=N/c2nc3c(s2)CCCC3)CC1	RORgamma inh 8.91µM, Gal4-VP16 FLuc 7.08µM
Cc1ccc(C(c2nnnn2Cc2ccccc2)N2CCN(Cc3ccncc3)CC2)cc1 (stereo not drawn)	none (no result: RORgamma inh, MCF10A rereplic, SW480 rerep, Chronic BCR inh, Gal4-VP16 FLuc)
Cn1c(=O)c(-c2ccc(Cl)cc2)nc2cnc(N3CCNCC3)nc21	none (no result: MCF10A rereplic, SW480 rerep, Giardia kill, Chronic BCR inh)
Cc1cc(C(=O)COC(=O)/C=C/c2cccc(Br)c2)c(C)n1C	none (no result: RORgamma inh, Gal4-VP16 FLuc)
COC(=O)C1CCN(C(=O)/C=C/c2ccc3c(c2)OCO3)CC1	Chronic BCR inh inconclusive
CCCCc1ccc(NC(=O)C(=O)NCCN2CCN(Cc3ccc([N+](=O)[O-])cc3)CC2)cc1	RORgamma inh inconclusive, MCF10A rereplic 3.3µM
COc1ccc2cc(C(C)C(=O)N3CCC(C(N)=O)CC3)ccc2c1 (stereo not drawn)	none
CCOc1cc(/C=N/NC(=O)c2cc(-c3cccc(OC)c3)nc3ccccc23)ccc1O	SW480 rerep inconclusive (no result: RORgamma inh, Chronic BCR inh, Gal4-VP16 FLuc)
N#Cc1ccc(COc2cccc3cccnc23)cc1	RORgamma inh 10µM
CCOC(=O)c1[nH]c(C)c(C(=O)Nc2cc(OC)ccc2OC)c1C	MCF10A rereplic 0.63µM, SW480 rerep 1.3µM, Chronic BCR inh inconclusive
CCN(CC)c1ccc(/C=N/NC(=O)c2ccco2)c(O)c1	RORgamma inh 0.79µM, MCF10A rereplic 21µM, SW480 rerep 1.5µM, Chronic BCR inh inconclusive, Gal4-VP16 FLuc 3.2µM
CC(=NO)C1CCC2C3CCC4=CC(=NO)CCC4(C)C3C(=O)CC12C (stereo not drawn)	MCF10A rereplic inconclusive (no result: RORgamma inh, Chronic BCR inh, Gal4-VP16 FLuc)
CCNc1nc(CC)nc2c1oc1ccccc12	none
NC(=S)N/N=C/c1cccc(Br)c1	RORgamma inh 5.62µM, Gal4-VP16 FLuc inconclusive
Cc1ccc(C(c2nnnn2Cc2ccccc2)N2CCN(Cc3ccccc3)CC2)cc1 (stereo not drawn)	MCF10A rereplic 16.4µM, Chronic BCR inh inconclusive
CN1C2=CC=CC=CC2=[N+](C)C12C([N+](=O)[O-])=CC(=[N+]([O-])[O-])C=C2[N+](=O)[O-] (stereo not drawn)	MCF10A rereplic inconclusive, SW480 rerep 0.651µM, Giardia kill -93.8
Cc1cc(NC(=O)CC2CCCC2)n(-c2nc3ccccc3[nH]2)n1	RORgamma inh 1.8µM, MCF10A rereplic inconclusive, Gal4-VP16 FLuc 3.5µM
Cc1ccc(-c2ccc(/C=N/NC(N)=S)o2)cc1	RORgamma inh 0.56µM, MCF10A rereplic inconclusive, Chronic BCR inh 22µM, Gal4-VP16 FLuc 2.5µM
CC(C)(C)C(=O)/C(=C/c1ccncc1)n1cncn1	RORgamma inh 1µM, MCF10A rereplic inconclusive, SW480 rerep inconclusive, Chronic BCR inh inconclusive, Gal4-VP16 FLuc 2.82µM
COc1ccc(NC(=O)c2nc[nH]c2C(=O)Nc2ccccc2C)cc1	RORgamma inh 3.16µM, MCF10A rereplic inconclusive, SW480 rerep 18.4µM, Gal4-VP16 FLuc 8.91µM
O=C(CCCN1C(=O)/C(=C/c2ccccc2Cl)SC1=S)N1CCCC1	RORgamma inh 8.91µM, MCF10A rereplic inconclusive, SW480 rerep inconclusive, Chronic BCR inh inconclusive
CCC(CC)c1nnc(NC(=O)C2CC(=O)N(C3CCCC3)C2)s1 (stereo not drawn)	Chronic BCR inh inconclusive
COC(=O)[C@H]1C[C@@H]1[C@H](NS(=O)(=O)c1ccc(-c2ccccc2)cc1)c1ccccc1	none (no result: MCF10A rereplic, SW480 rerep, Giardia kill, Chronic BCR inh)
CC(Sc1nc2ccccc2c(=O)n1CC1CCCO1)C(=O)N(C)c1ccccc1 (stereo not drawn)	none (no result: RORgamma inh, Gal4-VP16 FLuc)
O=C(Nc1ccc2nc(-c3ccccn3)c(-c3ccccn3)nc2c1)N1CCCC1	none (no result: RORgamma inh, MCF10A rereplic, SW480 rerep, Chronic BCR inh, Gal4-VP16 FLuc)
CC(C)=CCC12Oc3cc(O)ccc3C1(O)Oc1cc3c(c(O)c1C2=O)C=CC(C)(C)O3 (stereo not drawn)	none (no result: RORgamma inh, Chronic BCR inh, Gal4-VP16 FLuc)
O=C(/C=C/c1ccc(N2CCCCC2)c([N+](=O)[O-])c1)c1ccc(O)cc1	RORgamma inh 11µM, SW480 rerep inconclusive, Chronic BCR inh inconclusive, Gal4-VP16 FLuc inconclusive
O=[N+]([O-])c1ccc(O)c2cccnc12	RORgamma inh inconclusive
Cc1ccc2nc(C)/c(=N\O)c(C)nc2c1	RORgamma inh 11.2µM, Chronic BCR inh inconclusive
COc1ccccc1Nc1nc(N)nc(CN2CCc3ccccc3C2)n1	RORgamma inh 11µM, Chronic BCR inh inconclusive, Gal4-VP16 FLuc inconclusive
Cc1nnc(N/N=C/c2ccccc2C(F)(F)F)n1N	Chronic BCR inh inconclusive (no result: RORgamma inh, Gal4-VP16 FLuc)
CCOC(=O)c1ccc(S(=O)(=O)N2CCN(c3nc(-c4cccs4)nc4ccccc34)CC2)cc1	none (no result: RORgamma inh, MCF10A rereplic, SW480 rerep, Chronic BCR inh, Gal4-VP16 FLuc)
CCOC(=O)c1cnc2ccc(C)cc2c1Sc1ccc(F)cc1	RORgamma inh inconclusive, MCF10A rereplic inconclusive, Chronic BCR inh inconclusive, Gal4-VP16 FLuc 28µM
COc1cc(/C=C2\N=C(c3ccccc3)NNC2=O)cc(OC)c1OC	MCF10A rereplic 1.84µM, SW480 rerep 5.8µM, Chronic BCR inh inconclusive
COc1ccc(/C=C/C(=O)Nc2ccc(OC)nc2)cc1	none
